Results as given in article PMC12670160, “A drug-repurposing screen of FDA- and EMA-approved drugs identifies two NF-κB inhibitors active against eumycetoma” (Journal of Antimicrobial Chemotherapy, 2025).
Structures can show the parent of a compound that is named as a salt. Where two headings read alike, the source gives them in different places. Out of some 5,300 compounds screened, about 130 (2.5%) showed an effect of 50% or more. Shown is part of a subset that was picked to be rich in strong results.

System: M. mycetomatis strain mm55
Conditions: primary screen, metabolic activity vs growth control, 96 h, 2 µM, inhibitor

| Compound | % viability [%] | % viability (Madurella mycetomatis metabolic activity at 2µM (%)) [%] |
| --- | --- | --- |
| COc1ccc2c(NC(=O)Nc3cccc(C(F)(F)F)n3)ccnc2c1 [ONC0002529, a1070722] | 76.76 | – |
| Cc1c(S(=O)(=O)O)oc2c1C(=O)C(=O)c1c-2ccc2c1CCCC2(C)C [ONC0003377, sodiumtanshinoneiiasulfonate] | 55.5 | – |
| FCc1ccc(OCCOc2ccc(Cl)cc2Cl)c(Cl)n1 [ONC0000095, cym50260] | 81.52 | – |
| C[C@@]1(O)[C@H](O)[C@@H](CO)O[C@H]1n1cnc2c(=O)[nH]c(N)nc21 [ONC0005603, 2cmethylguanosine] | 96.86 | – |
| CO[C@@H](C(=O)N1Cc2n[nH]c(NC(=O)c3ccc(N4CCN(C)CC4)cc3)c2C1)c1ccccc1 [ONC0004749, danusertib pha739358] | 112.5 | – |
| O=C(O)Cc1ccc(OCCNC[C@H](O)c2ccccc2)cc1 [ONC0001068, zd2079] | 36.58 | – |
| O=C(Nc1cc(C(F)(F)F)cc(C(F)(F)F)c1)c1cnc(Cl)nc1C(F)(F)F [ONC0001396, sp100030] | 126.3 | – |
| COc1ccc(NS(=O)(=O)c2ccc(I)cc2)cc1N1CCN(C)CC1 [ONC0001661, sb258585] | 76.38 | – |
| CC(CN(C)C)CN1c2ccccc2Sc2ccccc21 (stereo not drawn) [ONC0003228, trimeprazine tartrate] | – | 94.09 |
| O=CN1CCC(C(=O)NCCN2CCC(=C3c4ccccc4C=Cc4ccccc43)CC2)CC1 [ONC0001856, at1015] | 84.57 | – |
| CC(C)Oc1cccc(CC(=O)N2CCC[C@](CC[N+]34CCC(c5ccccc5)(CC3)CC4)(c3ccc(Cl)c(Cl)c3)C2)c1 [ONC0001589, sr140333] | 65.88 | – |
| O=C1NCN(c2ccccc2)C12CCN(CCCC(c1ccc(F)cc1)c1ccc(F)cc1)CC2 [ONC0003520, fluspirilene] | 48.06 | – |
| COCCNC(=O)COc1ccc(OCCNC[C@H](O)COc2ccccc2)cc1 [ONC0001450, zd7114] | 94.55 | – |
| COC(=O)[C@@]12OC[C@]34[C@H]([C@@H](O)[C@@H]1O)[C@@]1(C)CC(=O)C(O)=C(C)[C@@H]1C[C@H]3OC(=O)[C@H](OC(=O)/C=C(\C)C(C)C)[C@@H]24 [ONC0001105, bruceantin] | 72.53 | – |
| O=C(Nc1cc(C(F)(F)F)cc(C(F)(F)F)c1)c1cc(Cl)ccc1O [IKK2 inhibitor V (IMD-0354), IMD-0354] | 2.589 | – |
| O=C(O)Cc1ccc(OCc2ccccc2)c(Cl)c1 [ONC0002166, benzofenac] | 78.33 | – |
| CCCCOc1ccc(CC(=O)NO)cc1 [ONC0000683, bufexamac] | 91.55 | – |
| Cc1cc(O)c2c(c1)C(=O)c1cccc(O)c1C2=O [ONC0005265, chrysophanic acid chrysophanol] | 118.5 | – |
| CCN(CCCOc1ccc2c(Nc3cc(CC(=O)Nc4cccc(F)c4)n[nH]3)ncnc2c1)CCOP(=O)(O)O [ONC0002222, azd1152] | 73.5 | – |
| Cc1oc2nc3c(c(NC(=O)CN4CCCC4=O)c2c1C)CCCC3 [ONC0001218, coluracetam] | 81.81 | – |

| Compound | % viability [%] | % viability (Madurella mycetomatis metabolic activity at 2µM (%)) [%] |
| --- | --- | --- |
| N#Cc1ccc(N2NC3=C(CCc4cc(C(=O)O)ccc43)[C@@H]2C2CCCC2)cc1Cl [ONC0002131, pf03882845] | 78.15 | – |
| Cc1cc(O)c2c(c1)C(=O)c1cc(O)cc(O)c1C2=O [ONC0004997, emodin] | 57.84 | – |
| O=C(Nc1ccc([N+](=O)[O-])cc1Cl)c1cc(Cl)ccc1O [niclosamide] | 70.84 | – |
| O=C1CN(/N=C/c2ccc(-c3ccc([N+](=O)[O-])cc3)o2)C(O)=N1 [ONC0003073, dantrolene] | 104.9 | – |
| CCOC(=O)c1ccc(NC2CCCCC2)c(N)c1 [ONC0000320, ferrostatin1] | 39.11 | – |
| CCC(O)(CC(N)=O)c1ccccc1 (stereo not drawn) [ONC0003599, 3hydroxy3phenylpentanamide] | 105.2 | – |
| O=C(OOC(=O)c1ccccc1)c1ccccc1 [ONC0003111, benzoyl peroxide] | 80.87 | – |
| Nc1nc2nn[nH]c2c(=O)[nH]1 [ONC0002792, azaguanine8] | 265.7 | – |
| CC[C@]12CCCN3CCc4c(n(c5ccccc45)C(=O)C1)[C@@H]32 [ONC0003441, eburnamonine] | 44.28 | – |
| COC(=O)C1=C(C)NC(C)=C(C(=O)O[C@@H]2CCCN(Cc3ccccc3)C2)[C@@H]1c1cccc([N+](=O)[O-])c1 (racemic) [ONC0004618, benidipine hydrochloride] | 66.69 | – |
| NC(=O)c1nc(F)c[nH]c1=O [ONC0003386, favipiravir] | 85.13 | – |
| CC[C@H](C)[C@@H]([C@@H](CC(=O)N1CCC[C@H]1[C@H](OC)[C@@H](C)C(=O)N[C@@H](Cc1ccccc1)c1nccs1)OC)N(C)C(=O)[C@@H](NC(=O)[C@H](C(C)C)N(C)C)C(C)C [ONC0003667, dolastin10] | 74.88 | – |
| NCC(=O)O [ONC0001985, glycine] | 104.5 | – |
| Cc1oc(=O)oc1COC(=O)C1=C([C@H]2CCCO2)S[C@@H]2[C@@H]([C@@H](C)O)C(=O)N12 [ONC0001072, faropenem daloxate] | 41.67 | – |
| CC(C)(S)C(=O)N[C@@H](CS)C(=O)O [ONC0003276, bucillamine] | 45.36 | – |
| Ac-PHSCN-NH2 [ONC0000745, atn161 trifluoroacetate salt] | 72.86 | – |
| COc1cc2c(NC3CCN(C)CC3)nc(N3CCCN(C)CC3)nc2cc1OCCCN(C)C [ONC0000276, unc0224] | 85.54 | – |
| Nc1nc2c(c(=O)[nH]1)NC(CNc1ccc(C(=O)N[C@@H](CCC(=O)O)C(=O)O)cc1)CN2 (stereo partly drawn) [ONC0005519, tetrahydrofolicacid] | 129.8 | – |
| C[C@H]1COC2=C1C(=O)C(=O)c1c2ccc2c1CCCC2(C)C [ONC0001081, cryptotanshinone] | 49.66 | – |
